Screening data as filed in PubChem.
This is a sample that favours compounds with a hit; in the whole collection about 0.81% have one here.
TRHR PAM = allosterically enhances the human TRH receptor. P34981. TRHR cells, fluo-8 calcium fluorescence, EC20 TRH enhancement. enhancement, % at 2 µM. 360,000 tested, 0.66% active. AID 493056; in the data active = enhancement above about 30%; also: 0% is about no effect
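Enhancer read-out: after compound pinning and an initial kinetic agonist-mode read, an EC20 of TRH (10 nM final) was injected and fluo-8 calcium signal (Ex 480/Em 530) followed at 1 s/cycle for 100 cycles in TRHR-expressing cells.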
TRPML1 agonist = agonists of human TRPML1 channel; Q9GZU1; AID 624414; 410,000 tested, 0.12% active; activation, % (test concentration not listed); TRPML1-expressing cells, Ca2+ dye fluorescence, FDSS; in the data active = activation above about 50%; also: 0% is about no effect
Target sequence (Q9GZU1 whole entry, looked up): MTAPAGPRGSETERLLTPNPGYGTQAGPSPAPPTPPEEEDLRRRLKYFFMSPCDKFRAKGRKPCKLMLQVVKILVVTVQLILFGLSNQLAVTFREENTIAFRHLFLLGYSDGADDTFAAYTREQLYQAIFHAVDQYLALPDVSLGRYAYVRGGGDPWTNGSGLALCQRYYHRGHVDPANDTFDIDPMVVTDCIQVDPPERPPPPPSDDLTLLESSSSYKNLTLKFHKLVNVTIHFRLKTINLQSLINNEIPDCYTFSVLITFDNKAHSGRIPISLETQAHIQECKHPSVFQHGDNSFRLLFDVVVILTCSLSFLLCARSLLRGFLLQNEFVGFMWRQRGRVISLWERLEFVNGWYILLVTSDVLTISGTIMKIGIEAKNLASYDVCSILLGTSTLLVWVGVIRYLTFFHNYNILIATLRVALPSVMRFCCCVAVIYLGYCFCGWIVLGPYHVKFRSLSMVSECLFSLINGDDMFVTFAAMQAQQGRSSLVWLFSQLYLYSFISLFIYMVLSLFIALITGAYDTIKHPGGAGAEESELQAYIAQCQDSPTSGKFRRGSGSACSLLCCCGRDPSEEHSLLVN
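Cells: TRPML1-DL, 1X Tet inducer, ~16 h at 37 degrees C/5% CO2. Dye: ABD Ca8 no-wash + quencher, 45-90 min RT. Read: 10 s baseline, compound add, 110 s agonist phase; 54-4 EC80 (4uM final), 110 s antagonist phase.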
TRHR ag = TRH receptor (human) agonism | 360,000 tested, 0.18% active | TRHR cells, calcium flux fluo-8, FDSS agonist mode | P34981 | activation, % at 2 µM; in the data active = activation above about 30%; also: 0% is about no effect
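Read-out: compound-evoked intracellular calcium rise in TRHR cells, fluo-8 dye, kinetic FDSS fluorescence at 1 s/cycle following a 10-cycle baseline. Cells cultured overnight before dye loading (30 min–1.5 h, RT).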
TRPML1 blocker = human mucolipin-1 channel inhibition. TRPML1-inducible cells, Ca2+ dye fluorescence, FDSS; active compounds read low; inhibition of EC80 agonist-evoked calcium signal. activity change, negative = inhibition, % (no concentration beside the values). 390,000 tested, 0.02% active. AID 624415; in the data active = activity change below about -50%;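 also: stimulus is agonist 54-4 at its EC80 concentration; % is scaled to controls: 0 for no effect and ±100 for the full control effect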
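Calcium fluorescence in TRPML1-DL cells induced overnight with Tet: a 110 s read after compound pin addition, then a 110 s antagonist read after challenge with 54-4 at 4 uM final (EC80).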
* hit, by the source's call; ! = not active in a repeat.

How did COc1ccccc1-n1c(SCC(N)=O)nnc1-c1ccc(S(=O)(=O)N2CCCCC2)cc1 do in these assays?
TRHR PAM: -2; TRPML1 agonist: 6; TRHR ag: 0; TRPML1 blocker: 26

Results for COc1ccc(CNC(=O)c2ccc(NC(=O)C3=CSCCO3)cc2)cc1 ?
TRHR PAM: 34*; TRPML1 agonist: 1; TRHR ag: -1; TRPML1 blocker: -5

What do the screens show for `COc1ccc(OC)c(C(=O)NC(CC(N)=O)c2ccc(NCc3ccccn3)c([N+](=O)[O-])c2)c1` (stereo not given)?
TRHR PAM: -1; TRPML1 agonist: -1; TRHR ag: 0; TRPML1 blocker: -10

Results for COc1ccc2c(c1OC)C(=O)N1c3ccccc3SC21 (stereo not given) ?
TRHR PAM: 39*; TRPML1 agonist: 1; TRHR ag: 0; TRPML1 blocker: 13

Results for CCc1ccc(NC(=O)CN(C)S(=O)(=O)c2ccc3c(c2)c(=O)n(C)c(=O)n3C)cc1 ?
TRHR PAM: -1; TRPML1 agonist: 0; TRHR ag: 0; TRPML1 blocker: 5

How did COc1ccc(N2CCN(C(=O)CCc3c(C)nc4cc(-c5cccc(F)c5)nn4c3C)CC2)cc1 do in these assays?
TRHR PAM: 37*; TRPML1 agonist: 0; TRHR ag: 0; TRPML1 blocker: 25

How did CCc1ccccc1Oc1ccc(S(=O)(=O)N2CCN(C)CC2)cn1 do in these assays?
TRHR PAM: 40*; TRPML1 agonist: 1; TRHR ag: 0; TRPML1 blocker: -2

What do the screens show for `O=C(O)c1cc(-c2ccc(/C=C3/SC(=S)N(Cc4ccccc4)C3=O)o2)ccc1Cl`?
TRHR PAM: 14; TRPML1 agonist: 2; TRHR ag: -1; TRPML1 blocker: 11

Results for CCOc1cc2c(cc1/C=C/c1noc(C)c1[N+](=O)[O-])OC(C)C2 (stereo not given) ?
TRHR PAM: 5; TRPML1 agonist: 1; TRHR ag: 97*; TRPML1 blocker: -8

Results for Nc1c(C(=O)Nc2ccc(F)cc2)sc2nc(-c3cccs3)cc(C(F)(F)F)c12 ?
TRHR PAM: 20; TRPML1 agonist: inconclusive; TRHR ag: 100*; TRPML1 blocker: -17

What do the screens show for `Cc1cnccn1`?
TRPML1 agonist: 0

How did C/C(CC(=O)NC1CCCC1)=N\NC(=O)c1ccc([N+](=O)[O-])c(Cl)c1 do in these assays?
TRHR PAM: 38*; TRPML1 agonist: 1; TRHR ag: 0; TRPML1 blocker: -20

How did Cc1cc(OCCOCCNC(C)C)cc(C)c1Cl do in these assays?
TRHR PAM: 5; TRPML1 agonist: 0; TRHR ag: 3; TRPML1 blocker: 5

What do the screens show for `O=C(C[n+]1csc2ccccc21)c1ccc(O)c(O)c1`?
TRPML1 agonist: -1

Results for COc1ccc(-c2nnc3ccc(SC(C)C)nn23)cc1OC ?
TRPML1 agonist: -1

How did CC(C)(C)CC(C)(C)N=C1Nc2cc(Cl)c(Cl)cc2N[C@]12C[C@H]1CCCC(=O)N3CC[C@@H](C2)[C@@H]13 do in these assays?
TRPML1 agonist: 0

How did O=C(O)Cn1c(SCCOc2ccccc2)nc2ccccc21 do in these assays?
TRHR PAM: -3; TRPML1 agonist: 1; TRHR ag: 0; TRPML1 blocker: -6

Results for CS(=O)(=O)N1CCCC(C(=O)Nc2ccccc2)C1 (stereo not given) ?
TRHR PAM: 32*; TRPML1 agonist: 0; TRHR ag: 0; TRPML1 blocker: -3

What do the screens show for `COc1cc(/C=C2\SC(=S)N(NC(=O)c3ccccc3OC)C2=O)ccc1O`?
TRHR PAM: 7; TRPML1 agonist: 14; TRHR ag: 29; TRPML1 blocker: -12

How did O=C1C2C3CCCC3=C3CCCC3C2C(=O)N1c1ccccc1Cl (stereo not given) do in these assays?
TRHR PAM: -5; TRPML1 agonist: 1; TRHR ag: 3; TRPML1 blocker: -7

How did O=S(=O)(c1ccc2c(c1)OCCO2)C1CCN(S(=O)(=O)c2c(F)cccc2F)CC1 do in these assays?
TRHR PAM: 2; TRHR ag: 0

Results for CN1CCCN(C(=O)CSc2ccccc2)CC1 ?
TRHR PAM: 31*; TRPML1 agonist: 0; TRHR ag: 0; TRPML1 blocker: -2

What do the screens show for `C=CCNC(=S)NNC(=O)c1ccccc1`?
TRHR PAM: 39*; TRPML1 agonist: 2; TRHR ag: 0; TRPML1 blocker: 16

How did CSCCCNC(=S)Nc1ccc(N2CCOCC2)cc1N1CCOCC1 do in these assays?
TRHR PAM: -3; TRPML1 agonist: 0; TRHR ag: 1; TRPML1 blocker: -8

How did O=C(O)c1c(C(=O)N2N=C3/C(=C/c4ccccc4)CCCC3C2c2ccccc2)cccc1[N+](=O)[O-] (stereo not given) do in these assays?
TRHR PAM: -4; TRPML1 agonist: 0; TRHR ag: 0; TRPML1 blocker: 21

Results for Cc1c(O)c2c(c(C(=O)/C=C/c3ccccc3)c1O)OC(C)(C)C=C2 ?
TRPML1 agonist: -1

Results for O=C(COC(=O)c1ccccc1OCCOc1ccccc1)Nc1ccc(Br)cc1 ?
TRPML1 agonist: -1

What do the screens show for `N#Cc1c(-c2ccc3c(c2)OCO3)csc1N`?
TRHR PAM: 0; TRPML1 agonist: 4; TRHR ag: 0; TRPML1 blocker: 2

How did Cc1nn2c(C)c(C(=O)NCC(C)c3ccccc3)cnc2c1-c1ccccc1 (stereo not given) do in these assays?
TRHR PAM: 35*; TRPML1 agonist: 1; TRHR ag: 0; TRPML1 blocker: -8

Results for CC(C)(C)c1ccc(Cn2cnc3c(cnn3C(C)(C)C)c2=O)cc1 ?
TRPML1 agonist: 0; TRPML1 blocker: 0

How did COc1ccc(C(CNC(=O)c2cccc(S(=O)(=O)Nc3ccc(F)cc3)c2)N(C)C)cc1 (stereo not given) do in these assays?
TRHR PAM: 33*; TRPML1 agonist: 0; TRHR ag: 0; TRPML1 blocker: -4

What do the screens show for `COc1cc(/C=C(\C#N)C(=O)NCC2CCCO2)ccc1OCCC(C)C` (stereo not given)?
TRHR PAM: -3; TRPML1 agonist: 52*; TRHR ag: 0; TRPML1 blocker: -19

How did CC1CCN(c2nc(-c3cccnc3)nc3scc(-c4ccccc4)c23)CC1 do in these assays?
TRHR PAM: 41*; TRPML1 agonist: -1; TRHR ag: 0; TRPML1 blocker: -13

Results for O=[N+]([O-])c1ccc(O/N=[N+](\[O-])N2CCCC2)c([N+](=O)[O-])c1 ?
TRPML1 agonist: 1; TRPML1 blocker: 5

How did Cc1ccccc1C(=O)Nc1cccc(-c2nnc(SCC(=O)NCc3ccco3)n2C)c1 do in these assays?
TRPML1 agonist: 0

How did Cc1cccc2c1N(C(=O)CN1C(=O)c3ccccc3C1=O)C(C)(C)c1ssc(=S)c1-2 do in these assays?
TRHR PAM: -8; TRPML1 agonist: 1; TRHR ag: 0; TRPML1 blocker: -16

Results for COc1ccc(NC(=O)CN(C)S(=O)(=O)c2ccc3c(c2)c(=O)n(C)c(=O)n3C)cc1 ?
TRHR PAM: -4; TRPML1 agonist: 0; TRHR ag: 0; TRPML1 blocker: -87*!

How did Cc1ccccc1CNS(=O)(=O)c1ccccc1[N+](=O)[O-] do in these assays?
TRHR PAM: 32*; TRPML1 agonist: -1; TRHR ag: 0; TRPML1 blocker: -1

Results for COc1ccc(C(=O)c2sc(Nc3ccccc3)nc2N)cc1 ?
TRHR PAM: 8; TRPML1 agonist: 0; TRHR ag: 1; TRPML1 blocker: -14

How did CCCN1CNc2c(c(=O)[nH]c(=S)n2CCc2cc(OC)ccc2OC)C1 do in these assays?
TRPML1 agonist: 0
